The campaign covered roughly 370,000 compounds. About 1,100 (0.3%) were called active. Rule as the data show it: active = inhibition above about 13%; inactive = the rest. The entries come from a sample that favours actives as a whole.
These molecules were tested against Methyl-CpG-binding domain protein 2 (Homo sapiens) (UniProt Q9UBB5) (assay: MBD2-DBD methyl-oligonucleotide interaction blockers – biochemical, TR-FRET, DNA-binding domain, human, primary screen (AID 686964)). Details: MBD2 binding to methylated oligonucleotide, at 4.4 µM, stronger effect = higher value.
Methyl-CpG-binding domain protein 2 (Homo sapiens), sequence (Q9UBB5 whole entry, looked up, the tested form may be a part): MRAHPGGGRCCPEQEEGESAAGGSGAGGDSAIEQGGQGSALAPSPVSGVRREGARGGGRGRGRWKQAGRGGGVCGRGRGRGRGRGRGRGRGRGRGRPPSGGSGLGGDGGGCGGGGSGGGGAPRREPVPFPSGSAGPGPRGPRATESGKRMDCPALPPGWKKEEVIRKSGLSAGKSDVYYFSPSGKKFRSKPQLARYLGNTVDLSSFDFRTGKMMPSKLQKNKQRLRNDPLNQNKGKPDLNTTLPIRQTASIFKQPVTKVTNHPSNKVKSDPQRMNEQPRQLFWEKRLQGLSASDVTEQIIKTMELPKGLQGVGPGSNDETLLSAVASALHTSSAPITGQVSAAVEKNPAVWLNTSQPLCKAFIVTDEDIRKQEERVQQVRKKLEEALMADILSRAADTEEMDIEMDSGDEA

inhibition, active:
COC(=O)c1ccc2nc(C3CCCCC3)c(Cc3cccc(F)c3)n2c1 19%
c1ccc2cc3c(NCCN4CCOCC4)ccnc3cc2c1 15.3%
CNC(=O)C[C@H]1C(=O)N(c2ccc(OC)cc2)C[C@@H]1Cc1ccccc1 13.2%
CC(C)(C)C1C/C(=C/c2ccco2)C(=O)/C(=C/c2ccco2)C1 (configuration not stated) 72%
Cc1cc(C)c2nc(-c3ccco3)cc(C(=O)O)c2c1 13.2%
CCOC(=O)c1sc(NC(=O)CCN2CCOCC2)c(C(=O)OCC)c1C 28.4%
COC(=O)c1ccc(CSc2nncn2N)cc1 48.3%
O=C(c1n[nH]c2c1CCC2)N1CCCC(Nc2cccc(F)c2)C1 (configuration not stated) 14.7%
COc1ccc(CNC(=O)c2c[nH]c3c(OC)cc(OC)cc3c2=O)cc1 23.4%
Cc1c(C=O)n(C)n(-c2ccccc2)c1=O 14.6%
COc1ccc2c(c1)c(=Cc1ccc(N(C)C)cc1)c1cc(-c3ccccc3)[n+](C)n12 29.6%
Cc1cccc(NC(=O)C[C@H]2CC[C@H]3[C@@H](COc4ccc(NC(=O)Nc5ccccc5)cc4C(=O)N3C)O2)c1 14.6%
C=CCN(C(=O)[C@@H](CCCC)[C@@H](O)c1ccc(Cl)cc1)c1ccccc1 15.9%
C=CC1=C(C(=O)O)N2C(=O)[C@@H](NC(=O)/C(=N/OCC(=O)O)c3csc(N)n3)[C@H]2SC1 73.1%
CCN(CC)CCOc1ccc2c(c1)C(=NNC(=O)c1ccccn1)c1cc(OCCN(CC)CC)ccc1-2 109%
COc1ccccc1C(=O)NNC(=O)CCN1C(=O)/C(=C\c2ccccc2)SC1=S 13.2%
Cc1c(NS(=O)(=O)c2cc(C(=O)NCCc3ccc(F)cc3)cc(Cl)c2Cl)c(=O)n(-c2ccccc2)n1C 26.3%

inhibition, inactive:
CCOC(=O)C1C(=O)NCC1c1ccccc1 (configuration not stated) -0.38%
CCN(CC)S(=O)(=O)c1cc(C(=O)Nc2ccccn2)ccc1C 2.21%
CN[C@H]1C[C@H]2c3cc(N4CCOCC4)ccc3CCN2C[C@H]1[C@H](C)O -5.62%
CCOC(=O)NC(C(F)(F)F)(C(F)(F)F)P(=O)(c1ccccc1)c1ccccc1 -1.87%
C=CS(=O)(=O)N(Cc1nnn(Cc2ccccc2)c1Br)[C@H](C(=O)OC)C(C)C -4.08%
Cc1cccc(S(=O)(=O)N(C)C[C@@H]2OCc3cnnn3CCCC(=O)N([C@H](C)CO)C[C@@H]2C)c1 3.06%
O=C(CNC(=O)c1ccccc1)OC(C(=O)Nc1cc([N+](=O)[O-])ccc1F)c1ccccc1 (configuration not stated) 0.02%
CCCCCCCCN1C(=O)[C@@H](CC(=O)N2CCN(C(=O)OCC)CC2)C[C@@]2(C(=O)OC)C1=C[C@H](C1CCCC1)O[C@@H]2C -0.47%
Cc1cc(C)c2nc(-c3cccnc3)cc(C(=O)Nc3ccc(S(=O)(=O)Nc4onc(C)c4C)cc3)c2c1 -1.74%
Cc1cc(C)c(S(=O)(=O)Nc2c(C)n(C)n(-c3ccccc3)c2=O)cc1[N+](=O)[O-] -5.79%
Cc1ccc(-c2noc(CCC(=O)Nc3ccccc3N3CCN(C)CC3)n2)cc1 -4.01%
CCCCCN1CCCCC(NC(=O)C(C)CCC)C1=O (configuration not stated) 0.39%
Cc1ccc(Cn2cc(CN3[C@@H](C)COc4cc(Br)ccc4S3(=O)=O)nn2)cc1 -5.2%
O=C(CCCCCN1C(=O)C2C3C=CC(C3)C2C1=O)Nc1ccccn1 (configuration not stated) -4.13%
CC(CCN1CCC(C(O)(c2ccccc2)c2ccccc2)CC1)Oc1ccc([N+](=O)[O-])cc1Cl (configuration not stated) 1.05%
CC(=O)c1ccccc1NC(=O)CC1(CC(=O)O)CCCCC1 -1.55%
CCCc1nnc(SCC(=O)N2C(C)CCCC2C)n1CC (configuration not stated) 3.6%
COc1ccc(NS(=O)(=O)c2cc3c(cc2C)N(C(C)=O)CCO3)cc1 -5.65%
Oc1ccc(/C=C/c2c(F)cccc2F)c2cccnc12 -0.79%
Cc1ccc(NC(=O)C2CC(=O)N(c3ccc4c(c3)OCCO4)C2)cc1S(=O)(=O)N1CCCCCC1 (configuration not stated) 2.94%
COCCNC(=S)c1ccc(OC)cc1 0.26%
O=C(OC12CCCN(C1)/C(=C/c1cccnc1)C2)C1CCCC1 (configuration not stated) -0.45%
NC(=O)c1ncn([C@@H]2O[C@H](C(=O)O)[C@@H](O)[C@H]2O)n1 2.1%
Cc1cc2c(nc1C)CCCN2C -0.93%
Cc1c(C(=O)N2CC(C)OC(C)C2)sc2nc(-c3ccccc3)cn12 (configuration not stated) -0.32%
CCn1c2ccccc2c2cc(NC(=O)CSc3nnc(-c4ccccc4)n3-c3ccc(C)cc3)ccc21 1.63%
COc1ccccc1C(=O)Nn1cnnc1 3.63%
CC(=O)c1ccc(OCC(=O)N(C)C2CCS(=O)(=O)C2)cc1 (configuration not stated) 1.21%
COc1ccc(Cl)cc1NC(=O)CN(C)Cc1ccc(OC)c(OC)c1 0.39%
COc1ccc(CNC(=O)c2cc(C(=O)C3CC3)c[nH]2)cc1 1.85%
Cc1ccc(C(=O)NNC(=O)c2ccncc2)cc1S(=O)(=O)N1CCCCC1 -3.54%
O=C(O)Cn1cnc2c(NCc3ccccc3)ncnc21 -3.02%
COCCN1CCN(C(=O)c2cc(COc3ccc(F)cc3Cl)on2)CC1 2.22%
Cn1cnnc1Sc1ccc(CN2CCN(C3CCCC3)C(CCO)C2)o1 (configuration not stated) -4.49%
COc1ccccc1C(=O)NC1CCCCN(C(C)C)C1=O (configuration not stated) 6.15%
CCC(CC)C(C(=O)NC1CCCC1)N1CCN(c2cc(C)nc3ccccc23)CC1 (configuration not stated) -3.59%
CCOC(=O)C(=O)N(Cc1ccccc1)c1ccccc1C(=O)Nc1cc(OC)ccc1OC 1%
COCCNC(=O)c1cc2c(Br)ccc(Br)c2nc1N 1.97%
COC(=O)CC1CCc2cc(C)cc(C(CC(C)C)NC(=O)[C@H](CC(C)C)NC(=O)OCc3ccccc3)c2O1 (some centres not stated) 4.23%
O=S1(=O)c2ccc(Br)cc2OC[C@H](Cc2ccccc2)N1Cc1cn(Cc2ccccc2)nn1 9.67%
Cc1ccc(NC(=O)Cc2cccc(F)c2)c(S(=O)(=O)N2CCOCC2)c1 -5.33%
COc1ccc(-c2cc(=O)oc3cc(OCC(=O)N(C)C4CCS(=O)(=O)C4)ccc23)cc1 (configuration not stated) 2.11%
COc1ccc(Cl)cc1NC(=O)COC(=O)c1ccc(Br)o1 -1.28%
CCCC[C@H](C(=O)N(CC)c1ccccc1)[C@@H](O)c1ccc2ccccc2c1 -3.72%
CCC(=O)Nc1ccc2c(c1)C(=O)N(C)[C@@H]1CC[C@@H](CC(=O)NCCc3ccccc3)O[C@H]1CO2 -1.77%
CCc1ccccc1NC(=O)CN(c1ccc(OC)cc1OC)S(=O)(=O)c1ccccc1[N+](=O)[O-] 2.54%
Cc1cc(C)c(S(=O)(=O)NCC2CCC(C(=O)NCc3ccc4c(c3)OCO4)CC2)c(C)c1 (configuration not stated) 1.75%
O=C1CCC2(CCC(c3ccc(Cl)cc3)CC2)N1CCO (configuration not stated) -0.8%
O=C1CC[C@@]23CCCN2C(=O)CCC[C@H]3[C@H]1Cc1ccccc1 1.8%
C[C@H](C(=O)N(C)c1ccccc1)[C@@H](O)c1ccc(Cl)cc1 -1.32%
Cc1c(CN2CCC(C)CC2)c(=O)n(-c2ccccc2)n1C 2.32%
CCC(NC(=O)C1C2C=CC3(CN(Cc4ccccc4)C(=O)C13)O2)c1ccccc1 (configuration not stated) 0.25%
O=C(CSc1nnc(COc2ccccc2)n1-c1ccc(Cl)cc1)Nc1ccc2c(c1)OCO2 3.27%
COC(=O)C[C@@H]1CC[C@@H]2[C@@H](COc3ccc(NC(=O)Nc4ccc(F)c(F)c4)cc3C(=O)N2C)O1 -6.09%
O=C(C[C@H]1C(=O)N(c2ccc(F)c(F)c2)C[C@@H]1Cc1ccccc1)Nc1ccccc1 5.88%
CN1C(=O)CN2CCc3ccccc3C2c2cc(Cl)ccc21 (configuration not stated) -5.25%
COC(=O)[C@]12C[C@H](CC(=O)NCc3ccccc3)C(=O)N(CCc3ccc(OC)c(OC)c3)C1=C[C@H](C(C)(C)C)O[C@@H]2C 1.88%
O=C(NCc1ccc(Cl)cc1)C1CCCN(c2nc3ccccc3o2)C1 (configuration not stated) -3.29%
COc1ccc(C2Nc3ccccc3C(=O)N2Cc2cccs2)cc1COc1c(C)cccc1C (configuration not stated) -1.94%
O=C(Nc1cc(F)cc(F)c1)OC1CCC12CCC(c1ccccc1)CC2 (configuration not stated) 0.3%
CC(C)CSc1nnc(-c2cccnc2)n1Cc1ccccc1 -2.93%
COC(CNC(=O)[C@H](Cc1ccccc1)NC1(C(=O)NC2CCCCC2)CCCCC1)OC 6.86%
Cc1cc(OCc2cc(C(=O)NCc3cc(C(C)C)no3)no2)cc(C)c1Cl 4.94%
Cc1cc(NCCc2c[nH]c3ccccc23)ccc1Oc1cccnc1 -2.55%
O=C(NCCc1c[nH]c2ccccc12)OCc1cn(-c2c(F)cccc2F)nn1 -6.28%
COC(=O)Cc1ccc(OC2(C)CCN(Cc3ccc4c(c3)OCCO4)C2)cc1 (configuration not stated) 5.04%
CC(C)CCN1CCC(C)(NC(=O)c2ccccc2)C1=O (configuration not stated) 0.15%
Nc1ncnc2c1ncn2[C@@H]1O[C@H](C(=O)N[C@@H](CCc2ccccc2)C(=O)N2CCCN(Cc3cccs3)CC2)[C@@H](O)[C@H]1O 1.63%
O=C(c1ccncc1)N1CC[C@H]2[C@H](CCCN2Cc2ccc(F)cc2)C1 -6.65%
O=C(CNC(=O)OCc1ccccc1)NC1CCCCNC1=O (configuration not stated) 0.98%
